Bioassay records as filed in PubChem BioAssay.
TR SRC2 fluor cs: Total Fluorescence Counterscreen for Inhibitors of the Interaction of Thyroid Hormone Receptor and Steroid Receptor Coregulator 2. TRb/SRC2 Texas Red total fluorescence interference. Potency, µM (doses to about 106 µM). hit rate 0.29% among 280,000; active means well fitted curve in either direction with a large enough effect; inconclusive means small, poorly fitted or top-dose-only effect
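Flags fluorescent or light-absorbing compounds by total fluorescence, S + 2P, at 555 nm excitation and 632 nm emission. Mixture: 20 nM Texas Red SRC2 peptide, 0.6 uM human TRb LBD, 1 uM T3, 5% DMSO; compound exposure 5 h at ambient temperature.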
Tau fibril ThT: qHTS for Inhibitors of Tau Fibril Formation, Thioflavin T Binding | hit rate 2.1% among 270,000 | Potency, µM (top dose mostly 57.4 µM), hits mostly inhibitors | recombinant tau K18 P301L, heparin-induced fibrillization, ThT fluorescence | Microtubule-associated protein tau (Homo sapiens), P10636; further: nearly all actives have a fitted effect of over 55% in size
Target sequence (P10636 561-689 P618L limits assumed): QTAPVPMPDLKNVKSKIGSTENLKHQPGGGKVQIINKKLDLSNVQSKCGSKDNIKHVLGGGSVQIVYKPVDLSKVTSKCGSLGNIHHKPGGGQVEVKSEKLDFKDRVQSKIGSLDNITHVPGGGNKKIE
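Recombinant human tau K18 fragment […] carrying P301L, 15 uM unlabeled plus 0.24 uM Alexa 594-labeled, was fibrillized with 20 uM heparin in 100 mM sodium acetate pH 7 for 6 hr at 37 C; 30 uM ThT fluorescence read after 1 hr.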
Tau fluor counter: Counterscreen qHTS for Inhibitors of Tau Fibril Formation, Fluorescence Polarization; tau K18 P301L (four-repeat tau fragment) Alexa594 fluorescence, heparin fibrillization; Potency, µM (highest dose often 57.7 µM); hit rate 0.93% among 280,000; AID 1463, 2008; further: nearly all actives have a fitted effect of over 55% in size
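Human K18 P301L tau (15 uM unlabeled plus 0.24 uM Alexa 594-labeled, final) in 100 mM sodium acetate pH 7 was mixed with compound and 20 uM heparin and incubated 6 hr at 37 C.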
GoLoco inh red: qHTS Assay for Inhibitors of RGS12 GoLoco Motif Activity (Red Fluorophore); hit rate 0.44% among 230,000; Potency, µM (titrated, usually from 61.6 µM), hits mostly inhibitors; Gai1:RGS12 GoLoco peptide FP, rhodamine, 10 min; active means well fitted inhibition curve with a large enough effect, not every such curve was filed as active; inactive means no such curve, though single readings can be large or run the other way; further: nearly all actives have a fitted effect of over 30% in size
Target sequence (P63096 whole entry, looked up): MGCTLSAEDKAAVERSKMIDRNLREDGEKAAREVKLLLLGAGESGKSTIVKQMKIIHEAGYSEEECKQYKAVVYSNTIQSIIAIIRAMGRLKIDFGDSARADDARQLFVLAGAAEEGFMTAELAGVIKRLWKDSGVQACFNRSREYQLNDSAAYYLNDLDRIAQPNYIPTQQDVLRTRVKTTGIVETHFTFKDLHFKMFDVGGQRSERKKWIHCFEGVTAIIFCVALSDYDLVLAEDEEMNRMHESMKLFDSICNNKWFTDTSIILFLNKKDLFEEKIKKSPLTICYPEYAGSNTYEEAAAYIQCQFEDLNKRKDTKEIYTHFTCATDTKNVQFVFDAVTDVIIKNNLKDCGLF
TRb SRC2 PPI: qHTS for Inhibitors of the Interaction of Thyroid Hormone Receptor and Steroid Receptor Coregulator 2; TRbeta-SRC2 peptide binding, fluorescence polarization; receptor liganded with 1 µM T3; Potency, µM (highest dose often 106 µM), most hits filed as inhibitors; Thyroid hormone receptor beta (Homo sapiens), P10828; hit rate 0.065% among 280,000; further: nearly all actives have a fitted effect of over 50% in size
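Polarization signal, normalized between peptide-alone and full complex controls, measured compound effects on T3-liganded human TRb LBD (0.6 uM) binding 20 nM Texas Red SRC2 peptide after 5 hr.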
Tau FP inhib: qHTS for Inhibitors of Tau Fibril Formation, Fluorescence Polarization. hit rate 0.39% among 280,000. Potency, µM (doses to about 57.7 µM), usual class: inhibitors. Microtubule-associated protein tau (Homo sapiens), P10636. K18 P301L tau heparin fibrillization, Alexa594 FP, 6 h. AID 1468, 2008; further: nearly all actives have a fitted effect of over 55% in size
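Recombinant K18 P301L […], labeled with Alexa 594 at 0.24 uM over 15 uM unlabeled; heparin inducer 20 uM final; 37 C, 6 hr; FP endpoint.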
Hits are given with their value; n = inactive; u = inconclusive; x = no result given; [ ] = another dose, or the depositor's remark. Sampled rows, rich in hits. Any-hit rate of the full collection: about 3.2%. Unless noted, the call rests on the fitted dose curve; in most records, active means well fitted curve in the direction sought with a large enough effect; inconclusive means small, poorly fitted or top-dose-only effect, or another doubt; inactive means no such curve, though single readings can be large; an effect the other way counts as inactive or inconclusive.

SMILES | TR SRC2 fluor cs | Tau fibril ThT | Tau fluor counter | GoLoco inh red | TRb SRC2 PPI | Tau FP inhib
COc1cc(O)c(NC(C)=O)c2nonc12 | n | 7.9µM | n | n | n | u
O=C(c1ccco1)[C@@H]1[C@@H]2C(=O)N(c3ccc(Br)cc3)C(=O)[C@@H]2C2c3ccccc3C=CN21 (stereo partly drawn) | n | 20µM | n | n | n | n
Nc1nc(Nc2cccc(C(F)(F)F)c2)sc1C(=O)c1ccccc1 | n | n | u | x | n | n
CCc1ccc(NC(=O)c2ccc3nc(N)sc3c2)cc1 | n | u | u | n | n | 25µM
Nc1ccc(-c2nc3ccccc3[nH]2)cc1 | n | u | n | n | n | n
O=C1C2C3C=CC(C3)C2C(=O)N1CNc1ccc(O)cc1 (stereo not drawn) | n | 3.16µM | u | n | 25.1µM | 8.91µM
CCOc1ccc(NC(=O)c2c(NCc3cccs3)sc3c2CCC(C)C3)cc1 (stereo not drawn) | 355µM[quencher] | u | n | x | n | n
COCCOC(=O)C1=C(C)NC2(O)c3ccccc3C(=O)C12O (stereo not drawn) | n | 11.2µM | n | n | n | u
Cc1ccc(C2c3[nH]c4ccccc4c3CCN2C(=O)CSc2ccccc2)cc1 (stereo not drawn) | n | n | n | x | n | n
CC(C)(C)c1ccc(/C=N/N2CCN(c3ccccn3)CC2)cc1 | n | u | n | n | n | n
CCn1c2ccccc2c2cc(CN3CCN(Cc4ccc(Br)cc4)CC3)ccc21 | u | u | n | x | n | n
CCn1c(/C=C/Nc2ccccc2)[n+](CC)c2ccc(Cl)cc21 | n | n | n | n | n | n
COc1ccccc1N1CCN(c2ccc(-c3ccccc3)nn2)CC1 | n | u | n | 13µM | n | n
Nc1nc(Nc2cccc(Cl)c2)sc1C(=O)c1ccc(F)cc1 | n | u | 8.9µM[quencher] | x | n | u
CN1[C@@H](c2ccccc2)CC(=NO)C[C@H]1c1ccccc1 | x | x | x | n[14.2 µM] | x | x
Cc1cc2nc3c(=O)[nH]c(=O)nc-3n(CC(O)C(O)C(O)COP(=O)(O)O)c2cc1C (stereo not drawn) | n | u | n | 16µM | n | u
C/C(=C\C(=O)c1ccccc1)Nc1ccc(O)cc1 | n | u | u | n | u | n
CC(=O)OCCNc1cc(SC(C)C)c2nonc2c1[N+](=O)[O-] | n | u | n | n | n | n
Cc1cccc(N=C2NC(=O)/C(=C/c3cccn3C)S2)c1 | n | 7.9µM | n | n | n | n
N#Cc1cccc(NC(=O)CSc2ccc3c4c(cccc24)C(=O)c2ccccc2-3)c1 | n | u | u | 11µM | n | n
Cc1ccc(OCCNc2cc(N3CCN(CCO)CC3)ccc2[N+](=O)[O-])cc1C | n | 16µM | u | n | n | n
Cc1nnc(NCc2ccc(F)cc2)c2c1nnn2Cc1ccccc1Cl | n | n | n | x | n | n
COc1cc(CNc2ccc(N3CCN(C(C)=O)CC3)cc2)ccc1OCc1ccccc1 | n | 4µM | u | n | n | n
O=C(CSc1ccc(-c2ccccn2)nn1)c1ccc([N+](=O)[O-])cc1 | n | 15.8µM | n | n | n | n
O=C(NN=c1c(=O)c2ccccc2c1=O)c1ccccc1 | n | 5.6µM | n | n | u | u
